According to ChEMBL document CHEMBL3988442, “University of Dundee, Small-Polar-MMV Screening Library” (2021):
Among all 69,000 compounds or so, about 1,000 (1.4%) showed an effect of 50% or more. This is one part of a sample in which strong results are shown more often than they occur.

Test system: Leishmania donovani
Assay: Leishmania intramacrophage assay
Type: functional, organism-based
Design: scale not given: in the data most compounds retested in dose-response had high values

O=C(COCc1nc(-c2ccncc2)no1)N1CCCC1
Percent Effect (30 µM, 30.03 µM): 18.4%

O=C(COCc1nc(-c2ccncc2)no1)N1CCCCC1
Percent Effect (30.3 µM, […]): -11.93%

CC1CCCCN1C(=O)COCc1nc(-c2ccncc2)no1 (stereo not drawn)
Percent Effect (30.3 µM, […]): 55.9%

O=C(Nc1cccc(F)c1)C1CCN(Cc2noc(C3CC3)n2)CC1
Percent Effect (30.3 µM, […]): 33.46%

CN(Cc1ccc(C(=O)O)cc1)C(=O)c1sccc1OC(F)F
Percent Effect (30.3 µM, […]): 18.71%

CCC1(CO)CCN(C(=O)c2cc(COc3ccccc3F)[nH]n2)CC1
Percent Effect (30.3 µM, […]): -10.91%

CCC1(CO)CCCN(C(=O)c2cc(COc3cccc(F)c3)[nH]n2)C1 (stereo not drawn)
Percent Effect (30.3 µM, […]): 65.29%

CCC1(CO)CCCN(C(=O)c2cc(COc3ccccc3F)[nH]n2)C1 (stereo not drawn)
Percent Effect (30.3 µM, […]): -9.881%

Cc1cccc(CN2CCn3c(COc4ncccn4)nnc3C2)n1
Percent Effect (30.3 µM, […]): 26.49%

COCCn1cc(CCC(=O)Nc2c(C)nn(C)c2C)c2ccccc21
Percent Effect (30.3 µM, […]): -5.699%

CC(C)c1nc(CN(C)C2CCN(CCc3ccncc3)C2)no1 (stereo not drawn)
Percent Effect (30 µM): 35.17%

CC(C)C[C@@H](N)C(=O)N(C)Cc1csc(C(C)C)n1
Percent Effect (30.3 µM, […]): 18.19%

CC(C)c1nc(CN(C)C(=O)[C@H](N)Cc2ccc(Cl)cc2)cs1
Percent Effect (30.3 µM, […]): 64.25%

CC(C)c1nc(CN(C)C(=O)C(O)c2ccc(Cl)cc2)cs1 (stereo not drawn)
Percent Effect (30.3 µM, […]): -6.394%

CN1CCN(C(=O)CC2CCN(CCc3ccccn3)CC2)CC1
Percent Effect (30 µM, 30.03 µM): 28.67%

COC[C@@H]1CCCN1C(=O)c1cc(-c2cccc(OC)c2)n[nH]1
Percent Effect (30.3 µM, […]): 15.97%

O=C(CCCn1cnc2ccccc2c1=O)Nc1nc[nH]n1
Percent Effect (30.3 µM, […]): -11.87%

CC(C)c1ccc(S(=O)(=O)N2CSCC2C(=O)NCC(F)(F)F)cc1 (stereo not drawn)
Percent Effect (30 µM): 31.97%

CC(C)CCCNC(=O)Nc1ccc(C(N)=O)c(Cl)c1
Percent Effect (30 µM): -4.358%

CC1COC2(CCN(C(=O)Cc3ccncc3)CC2)C1.O=C(O)C(F)(F)F (stereo not drawn)
Percent Effect (30.3 µM, […]): 9.251%

O=C(Cc1ccccc1)N1CCC2(CC1)CN(c1ncccn1)CCO2
Percent Effect (30.3 µM, […]): 60.82%

O=C(CC1CC1)N1CCC2(CC1)CN(c1ncccn1)CCO2
Percent Effect (30 µM, 30.03 µM): 2.315%

Cn1cc(C2COC3(CCN(C(=O)Cc4ccccc4)CC3)C2)cn1 (stereo not drawn)
Percent Effect (30.3 µM, […]): 7.925%

O=C(Cc1ccccn1)N1CCC2(CC1)CN(c1ncccn1)CCO2.O=C(O)C(F)(F)F.O=C(O)C(F)(F)F
Percent Effect (30.3 µM, […]): 12.21%

O=C(Cc1ccncc1)N1CCC2(CC1)CC(c1ccccc1)CO2.O=C(O)C(F)(F)F (stereo not drawn)
Percent Effect (30.3 µM, […]): 68.9%

OCC1(NCc2cnc(-c3ccccn3)s2)CCOCC1
Percent Effect (30.3 µM, […]): -4.185%

CNC(=O)NCC(=O)N(C)C(c1ccc(Cl)cc1)c1cccnc1 (stereo not drawn)
Percent Effect (30.3 µM, […]): -0.8032%

CN(Cc1cncnc1)[C@H]1CN(C(=O)c2ccc[nH]2)[C@@H]2CCCO[C@@H]21
Percent Effect (30.3 µM, […]): 13.74%

CCCc1n[nH]c(C2CN(C(=O)CCCn3ccnc3C)CCO2)n1 (stereo not drawn)
Percent Effect (30.3 µM, […]): 52.76%

CCCc1n[nH]c(C2CN(C(=O)CCCn3ccnc3)CCO2)n1 (stereo not drawn)
Percent Effect (30.3 µM, […]): 48.09%

CCCc1n[nH]c(C2CN(C(=O)CCCn3cccn3)CCO2)n1 (stereo not drawn)
Percent Effect (30 µM, 30.03 µM): 8.129%

CCCC(=O)NCC(=O)Nc1cc(F)ccc1SCC(F)F
Percent Effect (30.3 µM, […]): -46.76%

CN(C)C(=O)CN1C[C@@H]2CC[C@H](C1)N(C(=O)CCCn1cncn1)C2
Percent Effect (30.3 µM, […]): 3.091%

CC(C)(C)n1nnnc1CN(Cc1ccccc1)Cc1ccccc1Cl
Percent Effect (30.3 µM, […]): -43.37%

CC(C)(C)n1nnnc1CN(Cc1ccccc1)Cc1ccc(Cl)cc1
Percent Effect (30.3 µM, […]): 73.63%

CC(C)(C)n1nnnc1CN(CCc1ccccc1)Cc1ccccc1
Percent Effect (30.3 µM, […]): 46.18%

CCC(CNC(=O)c1ccccc1OC)N1CCc2ccccc2C1 (stereo not drawn)
Percent Effect (30.3 µM, […]): 6.323%

CC(C)OCCCNC(=O)CS(=O)(=O)Cc1ccc(Cl)cc1
Percent Effect (30 µM): -19.7%

COC(=O)N1CCCN(Cn2nc(C)c(Br)c2C)CC1
Percent Effect (30.3 µM, […]): -25.9%

CCC(=O)N1CCCN(Cn2nc(C)c(Br)c2C)CC1
Percent Effect (30.3 µM, […]): -2.566%

COCC(=O)N1CCN(Cn2nc(C)c(Br)c2C)CC1
Percent Effect (30.3 µM, […]): 52.22%

Cc1ccn(Cc2nc(C(C)OCC(C)C)no2)c(=O)c1 (stereo not drawn)
Percent Effect (30.3 µM, […]): 4.888%

Cc1[nH]ccc1C(=O)N1CCC2(CC1)c1nc[nH]c1CCN2CC(C)C
Percent Effect (30.3 µM, […]): 14.63%

CCN1CCC(CC(=O)NCC(O)c2cccc(OC)c2)CC1 (stereo not drawn)
Percent Effect (30.3 µM, […]): 23.15%

OC(CNC1CCSCC1)c1cccc(OCc2ccccc2)c1 (stereo not drawn)
Percent Effect (30.3 µM, […]): 77.88%

COc1cccc(C(O)CNC(=O)CC2CCCCC2)c1 (stereo not drawn)
Percent Effect (30.3 µM, […]): -1.709%

OC(CNC1CCOCC1)c1cccc(OCc2ccccc2)c1 (stereo not drawn)
Percent Effect (30.3 µM, […]): 10.21%

CN1CCC(NCC(O)c2cccc(OCc3ccccc3)c2)CC1 (stereo not drawn)
Percent Effect (30.3 µM, […]): 100.4%

c1ccc(COc2cccc(CNC3CCc4ncnn4C3)c2)cc1 (stereo not drawn)
Percent Effect (30 µM): -0.9201%

CN(Cc1cnn(C)c1)C(=O)Cc1ccc2c(c1)OCCO2
Percent Effect (30.3 µM, […]): 1.956%

COCCCN(C)C1CCCN(Cc2noc(C)n2)C1 (stereo not drawn)
Percent Effect (30 µM, 30.03 µM): 26.31%

Cc1nc(CN(C)C2CCN(Cc3cccc4c3OCCO4)C2)no1 (stereo not drawn)
Percent Effect (30 µM): 6.673%

Cn1ccnc1CCNC(=O)NCCC1CCCCO1 (stereo not drawn)
Percent Effect (30.3 µM, […]): 11.89%

O=C(C1CCOC1)N1C[C@H]2CN(c3ccccc3)C(=O)[C@H]2C1 (stereo partly drawn)
Percent Effect (30.3 µM, […]): 6.072%

CC1CCN(CCNC(=O)c2cncnc2C(C)C)CC1
Percent Effect (30 µM, 30.03 µM): 11.52%

Cc1ncncc1C(=O)NCCN1CCC(C)CC1
Percent Effect (30.3 µM, […]): 57.89%

CCc1ncncc1C(=O)NCCN1CCC(C)CC1
Percent Effect (30 µM, 30.03 µM): 18.33%

Cn1cnnc1C1CCCN(C(=O)NCCOc2ccccc2)C1 (stereo not drawn)
Percent Effect (30 µM, 30.03 µM): 2.584%

CCc1nc(C2CCCN2C(=O)CCc2cscn2)no1 (stereo not drawn)
Percent Effect (30 µM): -30.43%

Cc1cccc(CN(Cc2ccccn2)S(=O)(=O)N(C)C)c1
Percent Effect (30.3 µM, […]): 9.457%

Cc1cccc(CN(Cc2ccccn2)Cc2ncc(C(C)(C)C)o2)c1
Percent Effect (30.3 µM, […]): 68.09%

CCN(Cc1cccc(Cl)c1)Cc1ncc(C(C)(C)C)o1
Percent Effect (30.3 µM, […]): 12.9%

Cc1ccc(F)c(C(=O)N2C[C@@H](C(=O)O)[C@H](c3ccncc3)C2)c1Cl
Percent Effect (30.3 µM, […]): 16.35%

O=S1(=O)CCC(c2nc(-c3cccc(Br)c3)no2)C1 (stereo not drawn)
Percent Effect (30.3 µM, […]): 2.793%

COCCN(Cc1cnn(C)c1)CC1CCOC1 (stereo not drawn)
Percent Effect (30.3 µM, […]): -5.95%

COCCN(Cc1cnn(C)c1)CC1CCN(C(C)C)CC1
Percent Effect (30.3 µM, […]): 53.86%

COCCN(Cc1cnn(C)c1)Cc1ccc(C)o1
Percent Effect (30.3 µM, […]): 22%

c1ccc2c(N3CCCC3Cn3cccn3)ncnc2c1 (stereo not drawn)
Percent Effect (30 µM, 30.03 µM): 38.82%

Cc1nccn1CC1CCCN1S(=O)(=O)Cc1ccccc1F (stereo not drawn)
Percent Effect (30 µM, 30.03 µM): 17.08%

COCc1noc(-c2cc(Cl)c3c(c2)OCO3)n1
Percent Effect (30.3 µM, […]): -15.75%

O=C(CCn1c(=O)oc2ccccc21)NCC(O)c1ccccc1 (stereo not drawn)
Percent Effect (30.3 µM, […]): 50.97%

O=C(CCn1c(=O)oc2ccccc21)NCC(O)c1ccc(F)c(F)c1 (stereo not drawn)
Percent Effect (30.3 µM, […]): 41.71%

O=C(CCn1c(=O)oc2ccccc21)NCC(O)c1ccc(Cl)cc1 (stereo not drawn)
Percent Effect (30.3 µM, […]): 46.94%

OC1=C2C(=Nc3n[nH]c(O)c3C2c2ccccc2Cl)CCC1 (stereo not drawn)
Percent Effect (30.3 µM, […]): 11.34%

CN(C)c1cncc(C2CCN(CCO)CC2)n1
Percent Effect (30 µM, 30.03 µM): 34.76%

COCC(=O)N1Cc2nccn2CC(CN(C)Cc2cccnc2)C1 (stereo not drawn)
Percent Effect (30.3 µM, […]): 24.51%

CN(Cc1cccnc1)CC1CN(C(N)=O)Cc2nccn2C1 (stereo not drawn)
Percent Effect (30.3 µM, […]): 59.79%

CCC(=O)N1Cc2nccn2CC(CN(C)Cc2cccnc2)C1.O=C(O)C(F)(F)F.O=C(O)C(F)(F)F (stereo not drawn)
Percent Effect (30 µM, 30.03 µM): 14.09%

NC(=O)CCn1cc(CNCCCc2ccccc2O)c2ccccc21
Percent Effect (30.3 µM, […]): 30.89%

Cc1ccsc1CNCC1CCCN1c1cccnn1 (stereo not drawn)
Percent Effect (30 µM): 29.66%

CC(C)N1CCC2(CCCN(Cc3ccc(F)cc3)C2=O)C1 (stereo not drawn)
Percent Effect (30.3 µM, […]): 12.06%

CCCc1cc(N2CCC(N[C@H]3CC[C@H](O)CC3)CC2)nc(C)n1
Percent Effect (30.3 µM, […]): 8.442%

Cc1nn(C)c2cn(CC(=O)N3CCN(c4ccccc4)CC3)nc12
Percent Effect (30.3 µM, […]): 30.49%

CN1CCN(c2ccccc2NC(=O)c2ccco2)CC1
Percent Effect (30.3 µM, […]): 13.32%

CN1CCN(c2ccc(Br)cc2NC(=O)c2ccco2)CC1
Percent Effect (30.3 µM, […]): 53.58%

CN1CCN(c2ccc(Cl)cc2NC(=O)c2ccco2)CC1
Percent Effect (30.3 µM, […]): 18.57%

Cc1ccc(C(=O)O)cc1-c1cccc2c1CCNC2
Percent Effect (30.3 µM, […]): 17.04%

O=C(c1ccnnc1)N1C[C@H](OCC2CC2)[C@H]2COC[C@H]21
Percent Effect (30.3 µM, […]): 15.2%

CCOc1ccc(Cl)c(C(=O)NC(C(N)=O)c2ccccc2)n1 (stereo not drawn)
Percent Effect (30.3 µM, […]): 28.97%

Cc1cccc(CN2C(=O)CC[C@@H]3[C@H]2CCN3Cc2ccc(C)s2)n1.O=C(O)C(F)(F)F.O=C(O)C(F)(F)F
Percent Effect (30 µM, 30.03 µM): 7.01%

Cc1ccc(-n2ncc3c2CCCC3N)cc1C (stereo not drawn)
Percent Effect (30.3 µM, […]): 72.93%

CN(C)S(=O)(=O)NC1CCCc2c1cnn2-c1ccc(C(C)(C)C)cc1 (stereo not drawn)
Percent Effect (30.3 µM, […]): 27.24%

NC1CCCc2c1cnn2-c1cc(F)cc(F)c1 (stereo not drawn)
Percent Effect (30.3 µM, […]): -4.914%

CC(C)(C)c1ccc(-n2ncc3c2CCCC3N)cc1 (stereo not drawn)
Percent Effect (30.3 µM, […]): 27.02%

Cc1ccc(-n2ncc(C(=O)N(C)C3CCN(C)CC3)c2N)cc1C
Percent Effect (30.3 µM, […]): 14.5%

Cc1cc(C)cc(-n2ncc3c2CCCC3N)c1 (stereo not drawn)
Percent Effect (30.3 µM, […]): 79.9%

O=C(O)C(F)(F)F.c1cnc(NCc2nnn3c2CN(Cc2ccsc2)CCC3)nc1
Percent Effect (30.3 µM, […]): -35.49%

Cc1ccc(OCCNc2cccc(C(=O)N3CCOCC3)c2)cc1
Percent Effect (30.3 µM, […]): 19.35%

CC(=O)NCc1cccc(-n2ccnc2-c2cccc(C(=O)O)c2)c1
Percent Effect (30.3 µM, […]): -4.637%

CC(C)C(NC(=O)c1ccccc1F)C(=O)Nc1cnn(C)c1 (stereo not drawn)
Percent Effect (30.3 µM, […]): 14.78%

Cc1ccc(-c2cc(C(=O)NCCN3CCCS3(=O)=O)[nH]n2)cc1
Percent Effect (30 µM): -10.89%

CC(C)c1nc(C2CCCN(C(=O)CCCn3ccnc3)C2)no1 (stereo not drawn)
Percent Effect (30 µM): 30.47%

NC(=O)C1CCCN1C1CCN(C(=O)c2ccc3c(c2)OCO3)CC1 (stereo not drawn)
Percent Effect (30.3 µM, […]): 5.65%
